Hit rate of the full screen: of about 65,000 compounds, about 2,100 (3.2%) showed an effect of 50% or more. The median lay at about -52%. The entries come from a sample that favours strong results as a whole.
Test system: Plasmodium falciparum
Test: Screen against P. falciparum Asexual Blood Stage (ABS), at 5uM
Format: functional, Dd2
Settings: tested at 5 uM

Compound	INHIBITION [%]
O=C(Nc1nc2c(s1)CNCC2)C1CC1	-117
CNC(=O)COc1ccccc1CNC1CCc2ncnn2C1 (stereo not drawn)	-40.5
COc1cccc(CC2CCCN2CCCO)c1 (stereo not drawn)	-8.85
O=C(c1cscn1)N1CCC[C@]2(C[C@H](OCC3CC3)CO2)C1	-132
CCC(CN1CCOCC1)n1cncc1-c1ccc2c(c1)CCCN2C (stereo not drawn)	31.4
CN(C)CCN(Cc1ccc(Cl)cc1)C(=O)c1cnccn1	35.1
CCN(CC)Cc1cn2c(n1)CN(C(=O)Cc1ccsc1)CC2	-53.3
CN(C(=O)COc1ccc(F)cc1)[C@@H]1CC[C@@H](n2ccnc2)[C@@H]1O	-72.8
CCC[C@@H]1CN(Cc2cc3c(cc2OC)OCCO3)C[C@H]1C(=O)O	-28.5
COc1nn(C)c2c1CCCN(C(=O)c1cccs1)C2	-22.1
FC(F)(F)c1cccc(OC2CCN(Cc3ncc[nH]3)CC2)c1	-23
Fc1ccccc1CN1CCCC(NC2CCOCC2)C1 (stereo not drawn)	-11.9
N#Cc1ccc(N2CCCC3(CCN(c4cncnc4)C3=O)C2)nc1 (stereo not drawn)	-38.5
CCC[C@@H]1CN(C(=O)c2ccccc2-c2ncc[nH]2)C[C@H]1N(C)C	-80.9
CCCN1CCC(c2nc3ccc(-c4cccc(OC)c4)cn3n2)CC1	-23.2
CC(=O)N1CCCC(c2ccc(Cc3ccccc3)cn2)C1 (stereo not drawn)	60.4
O=C(c1cscn1)N1CCC2(CCN(S(=O)(=O)c3ccccc3)C2)C1 (stereo not drawn)	-20.8
O=C1C(N2CC[C@@H](O)C2)CCCN1Cc1cccc(C(F)(F)F)c1 (stereo partly drawn)	-51.6
Fc1cccc(-n2ccc(CN3CCCCC3Cn3cncn3)n2)c1 (stereo not drawn)	-44.8
COCCCNc1ncc(-c2cccc(F)c2)c(-c2nccn2C)n1	-138
Cc1ccc2c(c1)C(NC(=O)N(C)C)CC21CCN(C(C)C)CC1 (stereo not drawn)	-82
CN(C)C(C(=O)NCC1(N(C)C)CCOCC1)c1ccccc1F (stereo not drawn)	-6.85
CCN(CC)S(=O)(=O)N(Cc1ccccn1)Cc1ccccc1C	-6.79
CCc1nnc(CN2CCC(N3CCN(CC)C3=O)CC2)o1	-39.7
Cc1ccc2nc(C)cc(NCCNS(=O)(=O)c3cn(C)nc3C)c2c1	47.8
O=C1CC2(CCCNC2)C(=O)N1Cc1ccc(Cl)cc1 (stereo not drawn)	51.8

Compound	INHIBITION [%]
c1ccc(N2CCCC2)c(NCc2ccncc2)c1	-27.2
COc1ccc(-n2cccn2)c(CN2CCC3(CCNCC3)C2)c1	31.9
OCCNc1nccc(-c2c[nH]nc2-c2ccncc2)n1	-56.1
Cc1occc1C(=O)N1CCO[C@H]2[C@@H](Oc3ccccn3)CC[C@@H]21	-73.5
COc1cc(CN(C)Cc2cccnc2)c(SC)cc1OC	-61.6
O=C(COCCOc1ccccc1)Nc1ccnn1CC1CCOC1 (stereo not drawn)	-132
CC(C)Nc1nc(N2CCCC2)nc2c1CN(C)CC2	48.5
CN(C)CCCNC(=O)c1cc(-c2ccc3c(c2)CCO3)n[nH]1	-55.4
CCn1ccnc1CN1CCN(C(C)C(=O)NC2CCCCC2)CC1 (stereo not drawn)	-83.4
CNC(=O)c1cnc(C=Cc2cc(OC)c(O)c(OC)c2)s1	-64.8
Nc1nc(NCCO)cc(N2CCc3c([nH]c4ccccc34)C2)n1	61.3
CCc1ccc(C(CNC(=O)c2c(C)noc2C)N(C)C)cc1 (stereo not drawn)	-71.9
Cc1cc2n(n1)CCN(c1nc(N(C)C)nc3c1CCNC3)C2	57.8
Cc1ccc(-c2cc(C(=O)NCCCc3csc(N)n3)[nH]n2)o1	22
CCc1ccc(CN2Cc3nccn3CC(CN3CCOCC3)C2)o1 (stereo not drawn)	-23.9
CN(C)CC1(O)CCCN(C(=O)CCn2cc(Cl)cn2)C1 (stereo not drawn)	-101
N[C@H]1CN(C(=O)c2ccc(Cl)cc2O)C[C@@H]1C1CC1	33
COCCN(C)Cc1nc(-c2cccc(F)c2F)oc1C	-36.7
Cc1nn(C)c2nc(N(Cc3cnn(C)c3)C3CCCCC3)sc12	60
c1ncc2c(n1)CN(Cc1nc(-c3ccoc3)no1)CC2	58.7
Cc1ccc(N2CC[C@H](OCC3CC3)[C@@H]2Cc2cccnc2)nn1	-79.3
CC(C)Nc1nc2c(cc1C(=O)NCC1CC1)CCN(CC1CC1)CC2	-7.32
CCOCc1ccc(CNC2=NCCCN2)cc1	55.7
COc1cc(N2C[C@@H]3COC[C@]3(COCc3ccncc3)C2)ncn1	-1.95
Fc1ccccc1-c1nccnc1C1CCCNC1 (stereo not drawn)	10.7
COC(=O)c1ccc(CNCc2cn(C)nc2C)cc1	-133

Compound	INHIBITION [%]
Cc1ccc(C(=O)N2CCCC(c3cc(C(F)(F)F)[nH]n3)C2)o1 (stereo not drawn)	-50.8
Cc1ccc(C)c(OC2CCN(C(=O)CNc3ccccc3Cl)CC2)c1	-76.6
O=C(CN1CCCC(Cn2cncn2)C1)NCCCc1ccccc1 (stereo not drawn)	-62.6
COc1c(CNC2CCCc3ccccc32)c(C(C)C)nn1C (stereo not drawn)	64.8
CC(C)Cc1ncc2c(n1)CN(c1nc3ccccc3cc1CO)C2	-50
CN1CCOC(CNC(=O)COc2ccc(F)cc2F)C1 (stereo not drawn)	-69.6
Cn1nc(C(=O)N2CCSCC2)cc1NC(=O)c1ccco1	-104
CCc1cccc(N2CCC(NC(=O)C3CCC3)CC2)c1	-52.2
Cc1cccc(CN2CCOC(C)(C(=O)N3CCOCC3)C2)n1 (stereo not drawn)	-28.9
O=C1CCCCN1Cc1cccc(OC(F)F)c1	-103
COc1ccccc1C1(CNCc2ccc([S+](C)[O-])cc2)CC1 (stereo not drawn)	69.5
Cc1ccc(C(=O)N(C)CCCc2cnn(C)c2)cc1N1CCNC1=O	-86.4
COc1cc(NCc2ncc[nH]2)ccc1Br	-173
COCCS(=O)(=O)Nc1ccc(-n2cncn2)c(F)c1	68.3
N#Cc1ccc(CNCCc2cc(F)cc3c2OCOC3)cc1	-105
CC(C)c1nc(O)c2nnn(C[C@@H]3CCCN(Cc4cccs4)C3)c2n1	-32.9
COc1ccc(C2CCCN2C(=O)NCCCn2ccnc2)cc1 (stereo not drawn)	61.9
Cc1cnn(CC2CCN(CC(O)CN3CCC(C)CC3)CC2)c1 (stereo not drawn)	63.8
CC(C)(C)OC(=O)NCCc1csc(N2CCCC2)n1	-50.6
O=C(C1CCCC1)N1C[C@@H](c2ccsc2)[C@@H]2CN(C3CCCC3)CC[C@@H]21	54.7
CN(C)c1ncc(I)c(C2CCCCN2S(C)(=O)=O)n1 (stereo not drawn)	-17.7
O=C(c1c[nH]nn1)N1CCCC1C1CCCCC1 (stereo not drawn)	51
Cc1cccc(CN2CCc3c(COCC(=O)N(C)C)nn(C)c3C2)n1	-107
CC1COC2(CCN(C(=O)Cc3ccncc3)CC2)C1 (stereo not drawn)	-78.3
CCO[C@H]1CC[C@H]2[C@@H]1OCCN2C(=O)COc1ccccc1	-106
CC(=O)Nc1ncc(S(=O)(=O)Nc2ccc3c(c2)OCCO3)s1	-316

Compound	INHIBITION [%]
COCC(=O)N1CCC2(CC1)CC(COC)N(Cc1ccccn1)C2 (stereo not drawn)	-56
O=C(CCCc1cccs1)N1CCC(N2CCNC2=O)CC1	-185
O=C(CN1CCc2sccc2C1)Nc1ccnc2ccnn12	-83.1
Cc1cnc(N2CCC3(CC2)CC3CN(C)Cc2cccnc2)nc1 (stereo not drawn)	-28
CN(C)Cc1cnc(C2CCN(C(=O)c3ccc(F)cc3)C2)[nH]1 (stereo not drawn)	-144
NCCn1nc(C2CCN(C(=O)Cc3ccccc3)C2)c2nccnc21 (stereo not drawn)	-28.7
CSc1nccc(N2CCC3(CCCN(Cc4ccc(F)cc4)C3)C2)n1 (stereo not drawn)	2.13
COc1c(F)cc(-c2cn(CCn3c(C)cc(C)nc3=O)nn2)cc1Cl	59.7
O=S(=O)(NCc1ccccc1)N1CCCN(c2ccncc2)CC1	-0.943
Nc1cc2c(nn1)CCN(C(=O)CCCC1CCCCC1)C2	-83.9
CC(C)NC(=O)C1(Cc2ccccc2-c2cccs2)CCNC1 (stereo not drawn)	68.3
CCNC(=O)C1(Cc2ccc(-c3ccccc3)cc2)CCCNC1 (stereo not drawn)	27.7
CC(C)C(C(=O)N1CCCN(c2nccs2)CC1)n1cncn1 (stereo not drawn)	-114
CNc1ncc(CN(C)C(=O)CCc2[nH]nc3c2CCCC3)cn1	-74.2
Fc1ccc(CN2CCCC3(COCCN(Cc4c[nH]nn4)C3)C2)cc1 (stereo not drawn)	61.7
O=C(NC1CCCC1)c1cc2c(s1)CCN2C(=O)c1ccccc1	-63.7
c1cncc(COCc2nnc3n2CCN(Cc2ccsc2)C3)c1	-113
CC(C)Oc1ncnc2c1CCN(Cc1ccoc1)CC2	31.6
Cc1ccc(-c2noc(CN3CCc4cncnc4C3)n2)cc1	59.7
CCOCC1CN(C(=O)c2cccn2C)Cc2cnn(CC3CC3)c21 (stereo not drawn)	57.8
NC(=O)c1cc(C2CCCN(CCc3ccc4c(c3)CCO4)C2)n[nH]1 (stereo not drawn)	-88.6
O=C(NCc1ccc2c(c1)CCCO2)c1ccc(C2CCNC2)cc1 (stereo not drawn)	-95.6
CCCn1nc2c(cc1=O)CN(c1ncnc3sccc13)CC2	-82.2
CCC[C@H]1CN(S(=O)(=O)N(C)Cc2ccccc2)C[C@@H]1N	68.1
CCc1nccn1C1CCCN(C(=O)c2cnn3cccnc23)C1 (stereo not drawn)	-64

Reference: ChEMBL document CHEMBL4513216, “Probing the Open Global Health Chemical Diversity Library for Multistage-Active Starting Points for Next-Generation Antimalarials” (ACS Infect Dis, 2020)
